These results are taken from PubChem BioAssay (NCATS).

Test [1] concerns the target Peroxisome proliferator-activated receptor delta (Homo sapiens) (UniProt Q03181). Description: qHTS assay for small molecule agonists of peroxisome proliferator-activated receptor delta signaling (AID 588534).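 Further: 0% = DMSO basal wells and 100% = positive control agonist at 10 µM.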 Summed up: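 Titration series tested in agonist mode on beta-lactamase reporter cells; 18 hrs at 37 C after a 5 hr pre-incubation. Readout: CCF4 fluorescence, 2 hrs RT. Hill equation gives EC50 and maximal response.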
Background: In qHTS, concentration-response curves come from the screen itself.

Test [2] concerns the target Peroxisome proliferator-activated receptor gamma (Homo sapiens) (UniProt P37231). Briefly: qHTS assay for small molecule agonists of peroxisome proliferator-activated receptor gamma signaling (AID 588536; active means well fitted curve in the direction sought with a large enough effect in the signal ratio, with a control signal flat, not every such curve was filed as active; the % refers to the signal ratio;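 further: 0% = DMSO basal wells and 100% = rosiglitazone at 2 µM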). In a few lines: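 This is an agonist-mode beta-lactamase reporter assay in HEK293 PPAR-gamma-UAS-bla cells with 1% charcoal/dextran FBS. Compound titrations ran 16 h at 37 C before CCF4 detection. EC50 and efficacy are Hill fits scaled to 2 uM rosiglitazone (100%) and DMSO basal.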

Test [3] has the same target. Description: qHTS assay for small molecule antagonists of peroxisome proliferator-activated receptor gamma signaling (AID 588537; active means well fitted inhibition curve with a large enough effect in the signal ratio, with a control signal flat, not every such curve was filed as active; the % refers to the signal ratio;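 further: reporter cells co-stimulated with 50 nM rosiglitazone agonist during compound treatment; % of control where 0% means no effect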). In a few lines:
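Read-out: CCF4 fluorescence (ex 405, em 460/530 nm) after 2 h at RT. Cells were HEK293 carrying a UAS-bla reporter and treated 16 h at 37 C with compound plus rosiglitazone (50 nM final). Normalized to rosiglitazone and DMSO.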

Test [4] deals with Vitamin D3 receptor (Homo sapiens) (UniProt P11473). Description: qHTS assay for small molecule antagonists of vitamin D receptor signaling (AID 588541).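 Further: receptor activated by calcitriol during compound treatment; on the % scale 0 is the no-effect control and ±100 the full control effect.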 In a few lines:
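VDR-UAS-bla HEK293T cells in 2% charcoal-stripped FBS were stimulated with 1-alpha,25-dihydroxyvitamin D3 (3 nM final) plus compound for 16 h at 37 C. The beta-lactamase CCF4 readout was normalized to 50 nM agonist and DMSO, and Hill fits gave IC50.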

Test [5] has the same target. Description: qHTS assay for small molecule agonists of vitamin D receptor signaling (AID 588543).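 Further: 0% = DMSO basal and 100% = reference agonist control.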 In a few lines: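 qHTS in agonist mode: compound titrations stimulate a VDR-driven β-lactamase reporter in HEK293T cells over 16 h at 37 °C. Response normalized to 50 nM 1α,25-dihydroxyvitamin D3 = 100%, DMSO = 0%; Hill fitting gives EC50 and maximal response.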
Test [6] is described as follows: qHTS assay for small molecule agonists of retinoid X receptor alpha signaling (AID 588544).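 On activation: 0% = DMSO basal wells and 100% = reference agonist.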 The following applies: HEK293T RXRa-UAS-bla, beta-lactamase reporter, 18 h; 530 nm emission.
In test [7] the target is Retinoic acid receptor RXR-alpha (Homo sapiens) (UniProt P19793). The description is as above.
Sequence of Retinoic acid receptor RXR-alpha (Homo sapiens) (P19793 whole entry, looked up): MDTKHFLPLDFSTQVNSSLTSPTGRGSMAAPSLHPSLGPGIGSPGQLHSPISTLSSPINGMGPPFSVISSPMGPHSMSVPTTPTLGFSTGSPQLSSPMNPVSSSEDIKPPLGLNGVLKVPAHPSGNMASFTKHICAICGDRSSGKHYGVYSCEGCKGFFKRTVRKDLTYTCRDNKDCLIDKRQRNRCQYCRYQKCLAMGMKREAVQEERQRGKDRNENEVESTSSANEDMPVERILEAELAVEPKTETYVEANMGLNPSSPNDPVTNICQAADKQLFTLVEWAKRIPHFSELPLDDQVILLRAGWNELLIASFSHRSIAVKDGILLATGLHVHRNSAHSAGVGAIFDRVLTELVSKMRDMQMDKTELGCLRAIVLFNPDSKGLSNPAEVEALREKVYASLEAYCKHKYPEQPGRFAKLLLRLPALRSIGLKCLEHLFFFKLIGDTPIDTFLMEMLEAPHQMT
Test [8] is described as follows: qHTS assay for small molecule antagonists of retinoid X receptor alpha signaling (AID 588546; active means well fitted inhibition curve with a large enough effect in the signal ratio, with a control signal flat, not every such curve was filed as active; the % refers to the signal ratio;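 further: cells stimulated with 9-cis-retinoic acid as agonist; on the % scale 0 is the no-effect control and ±100 the full control effect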). The following applies: HEK293T RXRa-UAS-bla, beta-lactamase ratio, antagonist mode; measured here: W530 green channel, cytotoxicity proxy. In a few lines:
(§1)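 Beta-lactamase reporter inhibition, read as CCF4 fluorescence ratio (ex 405, em 460/530 nm) after 2 h at RT. HEK293T UAS-bla cells, 2500/well, were stimulated with 9-cis-RA at 500 or 100 nM final alongside test compound for 18 h at 37 C.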

Test [9] has as its target Thyroid hormone receptor beta (Homo sapiens) (UniProt P10828). Briefly: qHTS assay for small molecule antagonists of thyroid hormone receptor beta signaling (AID 588547; active means well fitted inhibition curve with a large enough effect in the signal ratio, with a control signal flat, not every such curve was filed as active; the % refers to the signal ratio;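 further: cells stimulated with 0.4 nM T3 agonist during compound exposure; on the % scale 0 is the no-effect control and ±100 the full control effect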). The following applies: TR-UAS-bla HEK293, beta-lactamase ratio, antagonist mode, 18 h. In a few lines:
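TR-UAS-bla GripTite HEK293 cells in 2% charcoal/dextran FBS medium; compounds 0.59 nM to 92 uM with T3 at 0.4nM final, 18 h at 37 C. Beta-lactamase read by CCF4 fluorescence (460/530 nm); Hill fits gave IC50 and efficacy.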

A short description of test [10]: qHTS assay for small molecule agonists of the antioxidant response element (ARE) signaling pathway (AID 651741; active means well fitted activation curve with a large enough effect in the signal ratio; the % refers to the signal ratio; further: potency means the concentration at half of the fitted maximal effect; on activation: % of control where 0% means no effect). Summed up:
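HepG2 ARE-bla reporter cells, 2,000/well; 5 h settle at 37 C/5% CO2; compound pin transfer (23 nL, DMSO); 16 h at 37 C; LiveBLAzer B/G FRET substrate, 2 h RT; fluorescence intensity read.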

Test [11] in a line: qHTS assay for small molecule activators of the p53 signaling pathway (AID 651743; active means well fitted activation curve with a large enough effect in the signal ratio, not every such curve was filed as active; the % refers to the signal ratio; further: % of control where 0% means no effect). The settings on record: HCT-116 p53RE-bla, beta-lactamase FRET ratio, 16 h; activation: stronger effect = higher value. Summed up: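 Reporter: beta-lactamase driven by p53 response elements, stably integrated in HCT-116 cells. Cells seeded at 4,000/well, 5 h preincubation, compound (DMSO) 16 h at 37 C; B/G FRET substrate 2 h RT; fluorescence intensity read.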

The nature of test [12]: qHTS assay for small molecule activators of the nuclear factor-kappa B (NF-kB) signaling pathway (AID 651749; active means well fitted activation curve with a large enough effect in the signal ratio; the % refers to the signal ratio; further: % of control where 0% means no effect). The settings on record: NF-kB-bla ME-180 cells, beta-lactamase FRET ratio, 16 h; activation: stronger effect = higher value. Summed up: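 NF-kB-bla ME-180 cells, 2,000/well; 23 nL compound or DMSO pinned; 16 hr, 37C/5% CO2; beta-lactamase FRET read-out.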
Test [13] is described as follows: qHTS assay for environmental chemicals that activate the Aryl hydrocarbon Receptor (AhR) signaling pathway (AID 651777; active means well fitted curve in the direction sought with a large enough effect; an effect the other way counts as inactive or inconclusive; further: % of control where 0% means no effect; nearly all actives have a fitted effect of over 15% in size). The following applies: 1A2-DRE human hepatoma cells, luciferase, 24 h; activation: stronger effect = higher value. In a few lines: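 1A2-DRE human hepatoma reporter line; 1,200 cells/well; cmpd or DMSO 24 h, 37 C/5% CO2; One-Glo 30 min RT; luciferase lum.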

Test [14] concerns the target Peroxisome proliferator-activated receptor alpha (Homo sapiens) (UniProt Q07869). Description: qHTS assay for small molecule agonists of the peroxisome proliferator-activated receptor alpha (PPARalpha) signaling pathway (AID 651778; active means well fitted curve in the direction sought with a large enough effect; an effect the other way counts as inactive or inconclusive; further: % of control where 0% means no effect). The settings on record: PathHunter PPARalpha complementation, chemiluminescence, 6 h; max response: stronger effect = higher value. In a few lines: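 Enzyme-fragment complementation assay in which ligand-bound PPARalpha translocates and forms an active enzyme that generates chemiluminescence. Cells were plated overnight, exposed to compound for 6 hr at 37 C, and then given detection reagent for 60 min at room temperature.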

The nature of test [15]: qHTS assay for small molecule agonists of the antioxidant response element (ARE) signaling pathway measured by Nrf2-dependant transcriptional activity (AID 720636; active means well fitted curve in the direction sought with a large enough effect in the repeat runs; an effect the other way counts as inactive or inconclusive;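 further: HepG2 cells with an ARE-driven luciferase reporter; % of control where 0% means no effect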). Summed up:
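Cells: ARE-luc HepG2 with Nrf2-responsive luciferase. Medium contained 1% dialyzed FBS. Compound exposure lasted 16 hr at 37 C and 5% CO2, followed by ONE-Glo luciferase detection.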

Test [16] can be described thus: qHTS assay for small molecule agonists of the antioxidant response element (ARE) signaling pathway measured by Nrf2-dependant transcriptional activity - cell viability counter screen (AID 720653; active means well fitted curve in the direction sought with a large enough effect in the repeat runs; an effect the other way counts as inactive or inconclusive; further: on the % scale 0 is the no-effect control and ±100 the full control effect). The settings on record: ARE-bla HepG2 viability, CellTiter-Glo ATP luminescence, 16 h; max response: stronger effect = lower value. In a few lines:
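ARE-bla HepG2 cells treated with compounds for 16 h at 37C; this counter screen measures viability as intracellular ATP by CellTiter-Glo luminescence after 30 min at room temperature.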

Test [17] is described as follows: qHTS assay for cell viability of HEK293 cells (AID 743288; active means well fitted curve in the direction sought with a large enough effect; an effect the other way counts as inactive or inconclusive; further: on the % scale 0 is the no-effect control and ±100 the full control effect; nearly all actives have a fitted effect of over 50% in size). The settings on record: ATP luminescence (CellTiter-Glo), 18 h; max response: stronger effect = lower value. Summed up: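 Quantitative high-throughput screen: compounds were pinned onto parental HEK293 cells (2,000 per well) after a minimum 5 h settling at 37 C, incubated 18 h at 37 C, and intracellular ATP measured by luciferase luminescence.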

Test [18] can be described thus: qHTS assay for cell viability of the p53RE-bla HCT-116 cell line (AID 743292; active means well fitted curve in the direction sought with a large enough effect; an effect the other way counts as inactive or inconclusive; further: on the % scale 0 is the no-effect control and ±100 the full control effect; nearly all actives have a fitted effect of over 55% in size). Summed up:
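HCT-116 p53RE-bla cells seeded 4,000/well; 5 h at 37 C; compound (DMSO) added; 16 h at 37 C; CellTiter-Glo added, 30 min RT; luminescence read.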

Test [19] deals with Nuclear receptor subfamily 1 group I member 2 (Rattus norvegicus) (UniProt Q9R1A7). Briefly: qHTS assay for small molecule activators of the rat pregnane X receptor (rPXR) signaling pathway (AID 651751; call rule not given here; further: 0% is about no effect). The following applies: rPXR reporter cells, luciferase (One-Glo), 24 h.
Sequence of Nuclear receptor subfamily 1 group I member 2 (Rattus norvegicus) (Q9R1A7 whole entry, looked up): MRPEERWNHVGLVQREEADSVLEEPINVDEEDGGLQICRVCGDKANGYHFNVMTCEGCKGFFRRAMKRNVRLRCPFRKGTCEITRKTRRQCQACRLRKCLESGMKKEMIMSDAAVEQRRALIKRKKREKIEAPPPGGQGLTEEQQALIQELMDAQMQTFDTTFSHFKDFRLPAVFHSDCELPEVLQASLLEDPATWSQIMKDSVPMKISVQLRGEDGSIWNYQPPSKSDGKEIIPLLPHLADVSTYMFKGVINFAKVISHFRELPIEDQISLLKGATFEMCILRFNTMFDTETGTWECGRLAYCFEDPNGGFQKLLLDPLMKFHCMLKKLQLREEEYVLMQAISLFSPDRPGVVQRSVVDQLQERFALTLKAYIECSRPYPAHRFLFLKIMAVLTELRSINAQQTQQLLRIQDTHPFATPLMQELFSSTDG
The nature of test [20]: qHTS assay for small molecule activators of the human pregnane X receptor (PXR) signaling pathway (AID 720659; call rule not given here; further: 0% is about no effect).
A short description of test [21]: Cell Viability - LYMP2-004 (AID 966; active means well fitted curve in the direction sought with a large enough effect; an effect the other way counts as inactive or inconclusive;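 further: plate controls were DMSO only for no effect and tetraoctylammonium bromide control for full effect; nearly all actives have a fitted effect of over 65% in size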). In a few lines:
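Luminescent ATP read-out (CellTiter-Glo, 30 min RT) after 24 hr compound exposure at 37 C; 2500 lymphoblastoid cells/well, complete medium. Decrease in ATP = cytotoxicity; AC50 from standard Hill model.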

A short description of test [22]: Cell Viability - LYMP2-025 (AID 976; active means well fitted curve in the direction sought with a large enough effect; an effect the other way counts as inactive or inconclusive;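 further: plate controls were DMSO only for no effect and tetraoctylammonium bromide control for full effect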). In a few lines:
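CellTiter-Glo luminescence (cellular ATP) after 24 h compound exposure at 37 C; LYMP2-025 human lymphoblastoid cells, 2500/well, complete medium. Tetraoctylammonium bromide positive control. AC50 by Hill equation fit of qHTS concentration-response.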

A short description of test [23]: S16 Schwann cell PMP22 intronic element beta-lactamase assay (AID 624044).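 Further: 0% = DMSO and -100% = potassium clavulanate positive control; nearly all actives have a fitted effect of over 15% in size.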 The settings on record: S16 rat Schwann cells, PMP22 element beta-lactamase FRET, 24 h; ratio activity, negative = inhibition: at 38.3 µM (top of the series). Summed up: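 Beta-lactamase reporter under a PMP22 intronic regulatory element in stable S16 rat Schwann cells; 24 h compound exposure. 460 nm blue signal normalized between DMSO (0%) and potassium clavulanate, with 535 nm FRET tracking viability; curves classed by r2 and response.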

Test [24] has as its target Retinoic acid receptor RXR-alpha (Homo sapiens) (UniProt P19793). Briefly: qHTS assay for small molecule antagonists of retinoid X receptor alpha signaling (AID 588546).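 Further: cells stimulated with 9-cis-retinoic acid as agonist; on the % scale 0 is the no-effect control and ±100 the full control effect.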 The settings on record: HEK293T RXRa-UAS-bla, beta-lactamase ratio, antagonist mode. Summed up:
as §1

Inconclusive results are not listed. Calls of active or inactive are those of the source. Unless noted, the call rests on the fitted dose curve.

Sequence of Vitamin D3 receptor (Homo sapiens) (P11473 whole entry, looked up): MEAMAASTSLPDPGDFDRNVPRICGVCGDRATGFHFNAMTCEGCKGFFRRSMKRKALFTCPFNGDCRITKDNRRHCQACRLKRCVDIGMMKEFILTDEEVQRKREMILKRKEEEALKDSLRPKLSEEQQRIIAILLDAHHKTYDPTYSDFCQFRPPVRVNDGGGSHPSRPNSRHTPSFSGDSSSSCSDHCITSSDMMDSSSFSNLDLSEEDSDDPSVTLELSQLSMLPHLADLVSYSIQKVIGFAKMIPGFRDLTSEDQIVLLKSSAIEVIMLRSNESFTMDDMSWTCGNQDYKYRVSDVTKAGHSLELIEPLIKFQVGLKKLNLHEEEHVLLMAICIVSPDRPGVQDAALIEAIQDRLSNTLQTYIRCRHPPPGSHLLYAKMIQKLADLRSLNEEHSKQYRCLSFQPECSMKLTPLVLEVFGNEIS
Sequence of Peroxisome proliferator-activated receptor delta (Homo sapiens) (Q03181 whole entry, looked up): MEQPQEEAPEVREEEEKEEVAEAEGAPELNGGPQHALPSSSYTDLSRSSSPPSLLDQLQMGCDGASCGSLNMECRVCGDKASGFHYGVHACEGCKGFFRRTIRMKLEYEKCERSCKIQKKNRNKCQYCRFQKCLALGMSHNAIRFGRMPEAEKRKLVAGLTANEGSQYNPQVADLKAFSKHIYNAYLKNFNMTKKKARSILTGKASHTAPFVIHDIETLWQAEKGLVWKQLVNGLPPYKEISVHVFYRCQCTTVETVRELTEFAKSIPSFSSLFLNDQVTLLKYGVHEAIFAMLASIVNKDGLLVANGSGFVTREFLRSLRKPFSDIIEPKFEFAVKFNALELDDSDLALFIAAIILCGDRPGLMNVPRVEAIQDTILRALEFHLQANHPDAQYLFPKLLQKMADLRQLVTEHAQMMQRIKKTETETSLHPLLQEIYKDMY
Sequence of Peroxisome proliferator-activated receptor alpha (Homo sapiens) (Q07869 whole entry, looked up, the tested form may be a part): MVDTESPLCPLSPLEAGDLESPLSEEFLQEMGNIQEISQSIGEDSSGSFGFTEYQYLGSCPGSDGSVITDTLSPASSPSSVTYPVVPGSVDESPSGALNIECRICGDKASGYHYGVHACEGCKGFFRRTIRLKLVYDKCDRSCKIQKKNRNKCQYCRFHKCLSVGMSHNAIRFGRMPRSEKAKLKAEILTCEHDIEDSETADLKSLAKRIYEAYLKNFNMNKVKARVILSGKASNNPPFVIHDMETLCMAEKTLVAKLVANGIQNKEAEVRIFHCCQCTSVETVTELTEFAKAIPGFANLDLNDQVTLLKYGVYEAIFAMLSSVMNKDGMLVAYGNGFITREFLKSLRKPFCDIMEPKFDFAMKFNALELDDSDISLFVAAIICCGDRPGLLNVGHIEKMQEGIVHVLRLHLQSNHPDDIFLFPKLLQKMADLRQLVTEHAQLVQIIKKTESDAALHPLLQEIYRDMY
Sequence of Peroxisome proliferator-activated receptor gamma (Homo sapiens) (P37231 whole entry, looked up): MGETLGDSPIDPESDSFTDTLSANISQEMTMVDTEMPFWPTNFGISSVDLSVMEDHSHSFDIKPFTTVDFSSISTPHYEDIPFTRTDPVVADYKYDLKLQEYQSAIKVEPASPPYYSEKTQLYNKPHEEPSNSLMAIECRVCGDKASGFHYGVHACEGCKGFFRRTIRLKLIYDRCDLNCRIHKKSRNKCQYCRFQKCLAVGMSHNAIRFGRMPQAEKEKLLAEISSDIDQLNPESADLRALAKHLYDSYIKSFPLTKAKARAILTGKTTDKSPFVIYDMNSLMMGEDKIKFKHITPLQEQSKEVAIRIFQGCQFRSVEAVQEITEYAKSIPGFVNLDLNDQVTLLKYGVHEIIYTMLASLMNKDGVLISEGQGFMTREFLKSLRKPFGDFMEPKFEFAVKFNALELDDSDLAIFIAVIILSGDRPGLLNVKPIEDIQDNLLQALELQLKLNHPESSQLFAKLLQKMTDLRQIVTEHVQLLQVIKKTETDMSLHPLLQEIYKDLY
Sequence of Thyroid hormone receptor beta (Homo sapiens) (P10828 whole entry, looked up): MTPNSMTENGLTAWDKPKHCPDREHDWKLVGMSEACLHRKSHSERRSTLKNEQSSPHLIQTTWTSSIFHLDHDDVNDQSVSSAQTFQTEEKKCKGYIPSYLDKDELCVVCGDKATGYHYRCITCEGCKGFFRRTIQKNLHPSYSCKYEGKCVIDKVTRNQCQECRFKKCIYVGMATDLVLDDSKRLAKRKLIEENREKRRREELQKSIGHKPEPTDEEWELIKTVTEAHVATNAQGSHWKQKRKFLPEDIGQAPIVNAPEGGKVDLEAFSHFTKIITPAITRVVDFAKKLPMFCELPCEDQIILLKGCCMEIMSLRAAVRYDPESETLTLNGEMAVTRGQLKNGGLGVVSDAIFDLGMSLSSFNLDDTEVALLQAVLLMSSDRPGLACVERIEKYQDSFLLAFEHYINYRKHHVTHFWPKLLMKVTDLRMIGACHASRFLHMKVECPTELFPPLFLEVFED

As to `CC1=NNC(=O)N(/N=C/c2cccnc2)C1`, the outcome in [1], in test [5] and in test [20] was inactive. The Potency entry in [2], in [3], in test [4], in test [7], in [10] and in test [15] was “inactive” throughout. The Potency result in test [18] is “inactive”. In addition, the max response is -7.06% in test [6]; -9.27% in test [8]; -0.256% (inactive) in test [14]; -9.52% (inactive) in [16]; -11.1% (inactive) in test [17]; -1.81% (inactive) in [19]. In addition, in [9], the activity change % (negative = inhibition) is -22% (inactive). Moreover, the activation in test [11] was 3.81% (inactive); in test [12] it was 0.0556% (inactive); in [13] it was -0.299% (inactive).
On to `Brc1ccc(Oc2ccc(Br)cc2)cc1`, for which the compound was called inactive in test [1].
On to `Cc1cc(Cl)ccc1N=CN(C)C`, for which the result in test [1] and in test [20] was inactive. The Potency entry in test [3], in [4], in test [7], in test [15] and in [18] was “inactive” each time. The max response in test [6] was -2.15%; in test [8] it was -3.88%; in test [14], -0.583% (inactive); in [16], -12.3% (inactive); in test [17], -10.1% (inactive); in test [19] it was 1.62% (inactive). The figures for the activation in [11] and in test [13] were 0.7% (inactive) and 1.22% (inactive), respectively.
With `CO`, in test [1], the compound was called inactive. In test [10], the Potency was 42.2 µM (active).
As to `COS(C)(=O)=O`, the outcome in [1] was inactive. In addition, in test [10], the Potency was 42.2 µM (active).
As for `CCOc1ccc(NC(C)=O)cc1N`, the compound was classed as inactive in [1].
Same read-out and setting: the value for `Nc1ccc(F)cc1F` was “inactive”.
Turning to `Cc1ccccc1`, the Potency result in test [21], in test [22] and in test [23] was “inactive” each time. Besides, the compound was called inactive in [1].
In the case of `CCOP(=O)(SC(C)CC)N1CCSC1=O` (configuration not stated), the call in test [1] and in test [5] was inactive. In addition, the Potency entry in test [2], in [3] and in test [15] was “inactive” throughout. The max response in [8] is -8.5%; in [24], 14.8% (inactive); in test [14], 1.22% (inactive); in [16], 14.1% (inactive); in test [17], 6.21% (inactive). Further, the activation in test [13] was -0.193% (inactive).
